Our source for the growth values is PubChem BioAssay (NCI).

Among the test systems are HCT-15 colon; HT29 colon; SNB-75 CNS; SNB-19 CNS; PC-3 prostate; SK-MEL-5 melanoma; UACC-62 melanoma; LOX IMVI melanoma; SK-MEL-28 melanoma; SK-MEL-2 melanoma; EKVX NSCLC; SN12C renal; UO-31 renal; TK-10 renal; ACHN renal; CAKI-1 renal; A498 renal; CCRF-CEM leukemia; MOLT-4 leukemia.
Common to all, as to experiment: NCI-60 one-dose screen, 48 h (100 = growth as untreated, 0 = no growth, -100 = all killed)
Holding throughout (details): 10 µM

Each structure is given as a SMILES string. The panel holds about 83,000 compounds, 20% with a hit somewhere; the sample as a whole holds those more often.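 The endpoint reported here, percent growth, reads 100 for growth as untreated, 0 for no net growth and -100 for all cells dead.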 A number with no mark means an inactive call. Active and inactive are the calls of the source. The calls were made as follows: active = growth percent below 10; inactive = the rest.

For the compound `COc1ccc(-c2ccc(SCC(=O)Nc3ccc(C#N)cc3)nn2)cc1`, the growth was 97.3% in the assay on HCT-15 colon; 130% with HT29 colon; 93.7% in the assay with SNB-75 CNS; 64.9% in the assay with SNB-19 CNS; 85% in the assay on PC-3 prostate; 94.4% in the assay on SK-MEL-5 melanoma. For the same compound, the growth with UACC-62 melanoma is 72.3%; in the assay on LOX IMVI melanoma, 84.7%; in the assay on SK-MEL-28 melanoma, 97.7%; with SK-MEL-2 melanoma, 114%; with EKVX NSCLC it was 95.1%; in the assay on SN12C renal, 95%. Moreover, the growth with UO-31 renal is 75.4%; in the assay with TK-10 renal, 108%; with ACHN renal it was 80.1%; in the assay on CAKI-1 renal, 81.4%; with A498 renal it was 124%; in the assay with CCRF-CEM leukemia, 95.9%. Further, in the assay with MOLT-4 leukemia, the growth is 94.4%.
On to `O=C(NCCCCC(c1ccc(F)cc1)c1ccc(F)cc1)NCCCc1cccnc1`, for which the growth in the assay on HCT-15 colon is 14%; in the assay on HT29 colon it was 14.4%; in the assay with SNB-75 CNS it was 53%; with SNB-19 CNS, 24.5%; with PC-3 prostate it was 11.5%; with SK-MEL-5 melanoma, -90.5% (active). Besides, the growth is 41.6% in the assay with UACC-62 melanoma; 42.5% with LOX IMVI melanoma; 20.8% in the assay with SK-MEL-28 melanoma; -1.41% (active) in the assay with SK-MEL-2 melanoma; 27.4% in the assay with EKVX NSCLC; 23.9% in the assay with SN12C renal. In addition, the growth in the assay on UO-31 renal is 26.2%; in the assay on TK-10 renal it was 46.2%; with ACHN renal, 37.5%; in the assay with CAKI-1 renal, 29.8%; in the assay with A498 renal it was 84.2%; in the assay with CCRF-CEM leukemia, -25.4% (active).
With `COc1cc(/C=C/C(=O)c2ccc(F)cc2)ccc1Oc1nc(Nc2ccc(F)cc2)nc(N(C)C)n1`, the growth is 37.2% with HCT-15 colon; 60.4% in the assay on HT29 colon; 72.5% in the assay on SNB-75 CNS; 68.6% with SNB-19 CNS; 63.9% with PC-3 prostate; 40% in the assay on SK-MEL-5 melanoma. The growth with UACC-62 melanoma was 51%; in the assay on LOX IMVI melanoma it was -56.3% (active); in the assay with SK-MEL-28 melanoma it was 62%; in the assay on SK-MEL-2 melanoma it was 61%; with EKVX NSCLC it was 50.1%; with SN12C renal, 60.1%. In addition, the growth is 47.1% with UO-31 renal; 99.4% in the assay on TK-10 renal; 50.9% with ACHN renal; 86.5% in the assay with A498 renal; 15.2% with CCRF-CEM leukemia; 1.46% (active) in the assay with MOLT-4 leukemia.
`O=c1[nH]c2ccccc2cc1CSc1ccc(Nc2nccc(-c3ccc(C(F)(F)F)cc3)n2)cc1`: the growth in the assay on HCT-15 colon is 29.7%; in the assay on HT29 colon it was 28.8%; in the assay on SNB-75 CNS, 19.1%; in the assay with SNB-19 CNS, 33.1%; with PC-3 prostate, 43.8%; in the assay with SK-MEL-5 melanoma, 89.2%. Further, the growth with UACC-62 melanoma was 81.9%; with LOX IMVI melanoma, 15.5%; with SK-MEL-28 melanoma it was 78.7%; in the assay with SK-MEL-2 melanoma, 85.4%; with EKVX NSCLC it was 7.65% (active); in the assay on SN12C renal, -19.7% (active). Besides, the growth with UO-31 renal is 5.37% (active); with TK-10 renal it was -6.8% (active); in the assay with ACHN renal it was -29.1% (active); in the assay on CAKI-1 renal, 12.7%; in the assay with A498 renal it was -50.2% (active); in the assay with CCRF-CEM leukemia, 75%.
Take `O=C(CNc1nc(-c2ccccc2)cs1)Nc1ccccc1`: the growth in the assay on HCT-15 colon was -70.6% (active); with HT29 colon, -53.9% (active); in the assay on SNB-75 CNS it was 29.2%; with SNB-19 CNS, -68.4% (active); with PC-3 prostate, 12.3%; in the assay on SK-MEL-5 melanoma, -99.5% (active). Besides, the growth in the assay on UACC-62 melanoma is -90.1% (active); in the assay on LOX IMVI melanoma, -90.1% (active); in the assay with SK-MEL-28 melanoma it was -60.1% (active); in the assay with SK-MEL-2 melanoma, -68.8% (active); in the assay with EKVX NSCLC, -93.3% (active); in the assay on SN12C renal it was -47.3% (active). For the same compound, the growth in the assay with UO-31 renal was 17.9%; in the assay with TK-10 renal, -79.4% (active); in the assay on ACHN renal, -27.4% (active); in the assay with CAKI-1 renal it was 5.53% (active); in the assay with A498 renal, -4.95% (active); with CCRF-CEM leukemia, 14.9%. Moreover, the growth in the assay on MOLT-4 leukemia is -3.86% (active).
`Cc1ccn2c(C(=O)c3ccccc3)cc(-c3cc(-c4ccc(N(C)C)cc4)c(C#N)c(N)n3)c2c1`: the growth with HCT-15 colon was 73.1%; in the assay with HT29 colon it was 63.1%; in the assay with SNB-75 CNS, 78.4%; with SNB-19 CNS, 60.9%; with PC-3 prostate, 78.1%; in the assay on SK-MEL-5 melanoma, 58.1%. For the same compound, the growth is 64.6% with UACC-62 melanoma; 21.8% with LOX IMVI melanoma; 74.3% in the assay with SK-MEL-28 melanoma; 80.9% in the assay on SK-MEL-2 melanoma; 88.6% with EKVX NSCLC; 61.9% with SN12C renal. Also, the growth was 65.4% with UO-31 renal; 85.7% with TK-10 renal; 31.2% in the assay with ACHN renal; 52.7% with CAKI-1 renal; 111% with A498 renal; 96.5% in the assay with CCRF-CEM leukemia. Besides, in the assay with MOLT-4 leukemia, the growth was 82.9%.
In the case of `CC1(C)CC[C@]2(C(=O)NCCCNCCCCNCCCN)CC[C@]3(C)C(=CC[C@@H]4[C@@]5(C)Cc6c([nH]c7ccccc67)C(C)(C)[C@@H]5CC[C@]43C)[C@H]2C1`, the growth was 85% in the assay with HCT-15 colon; 92.4% with HT29 colon; 101% with SNB-75 CNS; 57.9% with SNB-19 CNS; 65.8% with PC-3 prostate; 81.5% in the assay on SK-MEL-5 melanoma. Further, the growth is 116% in the assay with UACC-62 melanoma; 92.6% in the assay on LOX IMVI melanoma; 102% in the assay on SK-MEL-28 melanoma; 90.7% with EKVX NSCLC; 91.4% in the assay with SN12C renal; 71% with UO-31 renal. In addition, the growth was 96.9% in the assay with TK-10 renal; 93.9% with ACHN renal; 78% with CAKI-1 renal; 147% in the assay with A498 renal; 64.4% in the assay on CCRF-CEM leukemia.
Take `O=C1Nc2ccc(Cl)cc2/C1=C/c1cccc(OCc2ccccn2)c1`: the growth is -66.8% (active) in the assay with HCT-15 colon; -63.8% (active) in the assay on HT29 colon; 34.8% in the assay with SNB-75 CNS; 0.791% (active) in the assay on SNB-19 CNS; -9.7% (active) in the assay with PC-3 prostate; -47.3% (active) with SK-MEL-5 melanoma. Moreover, the growth is -81.2% (active) in the assay on UACC-62 melanoma; -89.9% (active) in the assay with LOX IMVI melanoma; -49.2% (active) in the assay with SK-MEL-28 melanoma; -50.6% (active) in the assay on SK-MEL-2 melanoma; 10.7% in the assay on EKVX NSCLC; -50.6% (active) with SN12C renal. Moreover, the growth was 10.5% in the assay on TK-10 renal; -40.3% (active) in the assay on ACHN renal; -7.95% (active) in the assay with CAKI-1 renal; 95% in the assay with A498 renal; -23.1% (active) in the assay on CCRF-CEM leukemia; 4.5% (active) with MOLT-4 leukemia.
